# According to PubChem BioAssay (EPA / NIEHS):
# Active and inactive are the calls of the source. How the source made its calls: active means hit-call score of the fitted dose curve at least 0.9, where 1 is the maximum; inactive means score below 0.9.
# Columns and labels:
# [1] = IUF_NPC2c_oligodendrocyte_migration_120hr: Leibniz Research Institute for Environmental Medicine (IUF) 120-hour Neural Progenitor Cell Migration Assay for Oligodendrocyte Migration (NPC2c) (AID 2284297);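 further: O4-positive oligodendrocyte migration distance divided by radial glia migration distance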
# Summary of the method: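 Using fetal brain neural progenitor spheres differentiating in N2 medium at 37C, compounds were present for 120 h. Oligodendrocyte migration distance, normalized to radial glia migration, was measured from imaged O4 staining.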
# [2] = IUF_NPC2a_radial_glia_migration_120hr: Leibniz Research Institute for Environmental Medicine (IUF) 120-hour Neural Progenitor Cell Migration Assay for Radial Glia Migration (NPC2a) (AID 2284298)
# Summary of the method: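 Exposure of 0.3 mm primary hNPC spheres runs day 0 to 120 h with a half-volume medium change at day 3. Fixed cells get Hoechst staining; high-content analysis of nuclear positions yields radial glia migration distance per well, compared against DMSO controls.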
# [3] = read-out: Interleukin 2 (IL2), IL2 (gene 3558); test: BSK_BT_xIL2: BioMAP Diversity Plus: BT Assay for Interleukin 2 (IL2) Biomarker Activity (AID 2284245); conditions: primary human B cells with PBMC
# Summary of the method: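 Readout: supernatant IL-2 via Luminex xMAP after 24 h chemical dosing of a B cell/PBMC primary human co-culture. DMSO serves as negative control and baseline; increases in signal were fitted.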
# [4] = read-out: Basic fibroblast growth factor (bFGF), FGF2 (gene 2247); test: BSK_MyoF_bFGF: BioMAP Diversity Plus: MyoF Assay for Basic fibroblast growth factor (bFGF) Biomarker Activity (AID 2284246); conditions: primary human lung fibroblasts
# Summary of the method: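 Primary human lung fibroblast culture, 24 h compound exposure; ELISA read-out of bFGF. Positive-direction fit vs DMSO baseline. Cytotoxicity: SRB stain (0.1% SRB, 10% TCA fixation, 560 nm) in parallel wells.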
# [5] = read-out: Collagen IV, COL4A1 (gene 1282); test: BSK_MyoF_CollagenIV: BioMAP Diversity Plus: MyoF Assay for Collagen IV Biomarker Activity (AID 2284247); conditions: primary human lung fibroblasts
# Summary of the method: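 ELISA read-out of Collagen IV in lung fibroblast cultures, 24 h post-dosing; gain of signal relative to DMSO vehicle baseline defines activity.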
# [6] = read-out: Plasminogen activator inhibitor-1 (PAI1), SERPINE1 (gene 5054); test: BSK_MyoF_PAI1: BioMAP Diversity Plus: MyoF Assay for Plasminogen activator inhibitor-1 (PAI1) Biomarker Activity (AID 2284256); conditions: primary human lung fibroblasts
# Summary of the method: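 In this multiplexed primary-cell system, fibroblasts from human lung received compound for 24 h before ELISA detection of PAI-1; overt toxicity was checked by SRB (0.1%, TCA-fixed, 560 nm) in parallel wells.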
# [7] = read-out: Interleukin-8 (IL8), CXCL8 (gene 3576); test: BSK_MyoF_IL8: BioMAP Diversity Plus: MyoF Assay for Interleukin-8 (IL8) Biomarker Activity (AID 2284261); conditions: primary human lung fibroblasts
# Summary of the method: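 DMSO-normalised, upward-fitted IL-8 ELISA signal; human lung fibroblasts, 24 h chemical treatment.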
# [8] = read-out: Decorin, DCN (gene 1634); test: BSK_MyoF_Decorin: BioMAP Diversity Plus: MyoF Assay for Decorin Biomarker Activity (AID 2284265); conditions: primary human lung fibroblasts
# Summary of the method: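 In this multiplexed fibroblast system, secreted or surface decorin is detected by ELISA one day after dosing, with increases scored against the DMSO vehicle.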
# [9] = BSK_MyoF_SRB: Viability Assessment in the BioMAP Diversity Plus: MyoF Assay (AID 2284267); conditions: primary human lung fibroblasts;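 further: total protein by SRB absorbance in parallel cultures as cytotoxicity measure; cells assessed 24 h after compound addition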
# Summary of the method: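 Lung fibroblast cultures, 24 h post-dose; fix 10% TCA, stain 0.1% SRB, read 560 nm. Signal = total protein as cytotoxicity measure; fitted relative to DMSO negative control.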
# [10] = read-out: TIMP metallopeptidase inhibitor 1 (TIMP1), TIMP1 (gene 7076); test: BSK_MyoF_TIMP1: BioMAP Diversity Plus: MyoF Assay for TIMP metallopeptidase inhibitor 1 (TIMP1) Biomarker Activity (AID 2284269); conditions: primary human lung fibroblasts
# Summary of the method: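 Fibroblasts from human lung are dosed with chemical, cultured 24 h, and assayed for TIMP-1 by ELISA. Increases over the DMSO baseline are scored, with SRB total-protein staining run in parallel for cytotoxicity.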
structure (smiles),measurement,setting,value
N#CN=C1SCCN1Cc1ccc(Cl)nc1,outcome,[1],inactive
same,outcome,[2],inactive
CNC(=O)Oc1cccc2ccccc12,outcome,[1],inactive
same,outcome,[2],inactive
COC(=O)N(C(=O)N1CO[C@@]2(C(=O)OC)Cc3cc(Cl)ccc3C2=N1)c1ccc(OC(F)(F)F)cc1,outcome,[1],inactive
same,outcome,[2],inactive
CO/N=C(/C1=NOCCO1)c1ccccc1Oc1ncnc(Oc2ccccc2Cl)c1F,outcome,[1],inactive
same,outcome,[2],inactive
C=C(C)CN(CC)c1c([N+](=O)[O-])cc(C(F)(F)F)cc1[N+](=O)[O-],outcome,[1],inactive
same,outcome,[2],inactive
CS(=O)(=O)c1ccc(C(=O)C2C(=O)CCCC2=O)c([N+](=O)[O-])c1,outcome,[1],inactive
same,outcome,[2],inactive
CCNC(=O)NC(=O)C(C#N)=NOC,outcome,[1],inactive
same,outcome,[2],inactive
CCOP(=O)(OCC)Oc1nc(Cl)c(Cl)cc1Cl,outcome,[1],inactive
same,outcome,[2],inactive
COCC(C)N(C(=O)CCl)c1c(C)csc1C (stereo not given),outcome,[3],inactive
same,outcome,[4],inactive
same,outcome,[5],inactive
same,AC50,[6],20 µM (active)
same,AC50,[7],10.3 µM (active)
same,outcome,[8],inactive
same,outcome,[9],inactive
same,outcome,[10],inactive
COP(=S)(OC)SCn1nnc2ccccc2c1=O,outcome,[1],inactive
same,AC50,[2],13.7 µM (active)
CC1(C)C(C=C(Cl)Cl)C1C(=O)OC(C#N)c1cccc(Oc2ccccc2)c1 (stereo not given),outcome,[1],inactive
same,outcome,[2],inactive
Cc1c(COC(=O)[C@@H]2[C@H](/C=C(\Cl)C(F)(F)F)C2(C)C)cccc1-c1ccccc1,outcome,[1],inactive
same,outcome,[2],inactive
CN/C(=N\[N+](=O)[O-])NCc1cnc(Cl)s1,outcome,[1],inactive
same,outcome,[2],inactive
CS(=O)(=O)c1cc(C(F)(F)F)ccc1C(=O)c1cnoc1C1CC1,outcome,[1],inactive
same,outcome,[2],inactive
CCSC(=O)N1CCCCCC1,outcome,[1],inactive
same,outcome,[2],inactive
CC(C)(C)C(=O)C(Oc1ccc(Cl)cc1)n1cncn1 (stereo not given),outcome,[1],inactive
same,outcome,[2],inactive
O=C(Nc1ccccc1-c1ccc(Cl)cc1)c1cccnc1Cl,outcome,[1],inactive
same,outcome,[2],inactive
